# Test results published in the supplement of paper PMC10849652.
# About 7,900 targets were measured; listed, in parts, are those with a hit and a random draw of the rest. About 0.6% of all pairs of compound and target were hits. Values without a mark were called inactive.
# Legend:
# Assay in all cases: log2 fold change, soluble protein after heating vs DMSO (PISA); higher = thermal stabilisation; K562 cells, 10 uM, 30 min; active = over 0.2 and 3.5 SD of the protein, either way, in both replicates (recomputed)
# [1] = compound: C/C(=N\NC(=O)C1=CC(=CC=C1)S(=O)(=O)N2CCOCC2)/C3=C(C=CC(=C3)Cl)O
# Summary of the method: (§1)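 K562 cells at 2×10^6 cells/mL were given 10 μM compound for 30 min. Aliquots then went through 3 min of heating across 48°C-58°C, were pooled, and were extracted in PBS with 0.5% NP-40 at 4°C, and the supernatant after 21,000xg for 90 min was quantified by TMTpro 16plex LC-MS/MS with channel sums equalised. Thermal stability relative to control samples, from duplicates, is given as log2 fold change.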
# [2] = compound: C1=CC2=C(C=CC(=C2)/C=C\3/C(=O)NC(=NCC4=CC=CS4)S3)N=C1
# Summary of the method: as §1
# [3] = compound: C1=CC=C(C=C1)C2=NC(=C(N2)C3=CC=NC=C3)C4=CC(=C(C=C4)Cl)O
# Summary of the method: as §1
# [4] = compound: C1=CC=C2C(=C1)C3=NNC4=CC=CC(=C43)C2=O
# Summary of the method: as §1
# [5] = compound: C1CCN(C1)C(=O)NC2=CC=CC(=C2)NC3=NC=C(C(=N3)NCCC4=CN=CN4)Br
# Summary of the method: as §1
# [6] = compound: C1CN(CCC1(CC2=CC=C(C=C2)Cl)N)C3=NC=NC4=C3C=CN4
# Summary of the method: as §1
# [7] = compound: CC(=O)c1cnc2ccc(-c3cc(Cl)c(O)c(Cl)c3)nc2c1N[C@H]1CC[C@H](CN(C)C)CC1
# Summary of the method: as §1
# ralimetinib = compound: CC(C)(C)Cn1c(N)nc2ccc(-c3[nH]c(C(C)(C)C)nc3-c3ccc(F)cc3)nc21 [ralimetinib]
# Summary of the method: as §1
# [8] = compound: CC(C)C[C@@H](C=O)NC(=O)[C@H](CC(C)C)NC(=O)[C@H](CC(C)C)NC(=O)OCc1ccccc1
# Summary of the method: as §1
# [9] = compound: CC1=C(C(CC(=O)N1)C2=CC=C(C=C2)C(F)(F)F)C(=O)NC3=C(C=C4C(=C3)C=NN4)F
# Summary of the method: as §1
# [10] = compound: CC1=C(C2=C(C=C1)C(=O)C3=CC=CC=C3N2CCCN)C
# Summary of the method: as §1
# erlotinib = compound: C#Cc1cccc(Nc2ncnc3cc(OCCOC)c(OCCOC)cc23)c1 [erlotinib]
# Summary of the method: as §1
# [11] = compound: C1=CC(=CC=C1C2=NC3=C(N2)C=C(C=C3)C(=O)N)OC4=CC=C(C=C4)Cl
# Summary of the method: as §1
# [12] = compound: C1=CC2=NC=CN=C2C=C1/C=C/3\C(=O)NC(=O)S3
# Summary of the method: as §1
# ibrutinib = compound: C=CC(=O)N1CCC[C@@H](n2nc(-c3ccc(Oc4ccccc4)cc3)c3c(N)ncnc32)C1 [ibrutinib]
# Summary of the method: as §1
# [13] = compound: CC(C)C1=C2N=C(C=C(N2N=C1)NCC3=CC=CC=C3)NCCCCCCN
# Summary of the method: as §1
# [14] = compound: C1=CC(=C(C=C1Cl)C2=NC3=NC=CN=C3C(=N2)NC4=CC=NC=C4)F
# Summary of the method: as §1
# IRAK-1-4 Inhibitor I = compound: C1COCCN1CCN2C3=CC=CC=C3N=C2NC(=O)C4=CC(=CC=C4)[N+](=O)[O-] [IRAK-1-4 Inhibitor I]
# Summary of the method: as §1
# [15] = compound: CC(C)(O)CC(=O)NCCn1ccc2ncnc(Nc3ccc(Oc4cccc(C(F)(F)F)c4)c(Cl)c3)c21
# Summary of the method: as §1
# pinometostat = compound: CC(C)N(C[C@H]1O[C@@H](n2cnc3c(N)ncnc32)[C@H](O)[C@@H]1O)[C@H]1C[C@@H](CCc2nc3cc(C(C)(C)C)ccc3[nH]2)C1 [pinometostat]
# Summary of the method: as §1
# Chain of UniProt Q9BYX2 (Q9BYX2 whole entry, looked up): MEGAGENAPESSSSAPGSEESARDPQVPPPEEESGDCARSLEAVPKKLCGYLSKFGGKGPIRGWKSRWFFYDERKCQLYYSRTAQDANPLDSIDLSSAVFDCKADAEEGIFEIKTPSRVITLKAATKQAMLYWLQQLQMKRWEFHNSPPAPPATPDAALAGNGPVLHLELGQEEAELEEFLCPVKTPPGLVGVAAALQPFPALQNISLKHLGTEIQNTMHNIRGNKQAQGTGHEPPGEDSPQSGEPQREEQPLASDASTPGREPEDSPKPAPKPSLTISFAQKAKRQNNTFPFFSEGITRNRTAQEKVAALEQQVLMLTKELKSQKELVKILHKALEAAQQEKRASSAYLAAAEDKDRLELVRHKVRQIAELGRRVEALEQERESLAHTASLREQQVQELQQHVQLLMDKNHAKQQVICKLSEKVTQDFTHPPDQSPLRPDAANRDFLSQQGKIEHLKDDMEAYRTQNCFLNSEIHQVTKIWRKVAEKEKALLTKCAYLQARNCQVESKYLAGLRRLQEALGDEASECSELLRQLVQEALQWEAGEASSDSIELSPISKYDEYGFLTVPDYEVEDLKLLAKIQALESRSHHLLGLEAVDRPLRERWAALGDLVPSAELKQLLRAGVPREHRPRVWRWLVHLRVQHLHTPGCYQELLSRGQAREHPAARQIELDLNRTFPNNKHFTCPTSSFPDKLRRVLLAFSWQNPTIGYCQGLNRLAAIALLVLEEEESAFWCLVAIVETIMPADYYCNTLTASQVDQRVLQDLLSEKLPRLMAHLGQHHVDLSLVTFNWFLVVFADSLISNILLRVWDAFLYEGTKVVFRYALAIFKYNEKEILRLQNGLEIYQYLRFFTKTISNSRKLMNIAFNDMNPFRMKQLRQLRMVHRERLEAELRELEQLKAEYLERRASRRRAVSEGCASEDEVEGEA
# Chain of UniProt Q9NY26 (Q9NY26 whole entry, looked up): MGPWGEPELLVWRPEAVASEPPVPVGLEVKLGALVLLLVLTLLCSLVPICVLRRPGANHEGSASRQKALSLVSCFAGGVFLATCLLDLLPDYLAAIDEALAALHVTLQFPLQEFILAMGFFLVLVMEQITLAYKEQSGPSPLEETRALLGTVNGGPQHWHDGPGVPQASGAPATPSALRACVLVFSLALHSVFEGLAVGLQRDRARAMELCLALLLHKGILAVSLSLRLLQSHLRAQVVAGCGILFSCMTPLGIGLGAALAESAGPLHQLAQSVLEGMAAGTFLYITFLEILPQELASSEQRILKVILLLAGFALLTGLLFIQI
# Chain of UniProt Q9BWG4 (Q9BWG4 whole entry, looked up): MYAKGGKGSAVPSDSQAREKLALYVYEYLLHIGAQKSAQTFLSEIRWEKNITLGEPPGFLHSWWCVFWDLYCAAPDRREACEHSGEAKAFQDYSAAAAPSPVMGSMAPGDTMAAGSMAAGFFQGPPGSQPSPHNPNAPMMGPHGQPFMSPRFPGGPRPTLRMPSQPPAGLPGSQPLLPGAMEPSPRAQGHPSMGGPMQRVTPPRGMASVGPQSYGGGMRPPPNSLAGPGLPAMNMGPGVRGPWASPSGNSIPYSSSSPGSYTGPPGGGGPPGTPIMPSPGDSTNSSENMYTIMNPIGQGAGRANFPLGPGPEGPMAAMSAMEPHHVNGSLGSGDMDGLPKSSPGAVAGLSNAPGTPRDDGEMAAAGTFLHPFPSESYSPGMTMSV
# Chain of UniProt P35711 (P35711 whole entry, looked up): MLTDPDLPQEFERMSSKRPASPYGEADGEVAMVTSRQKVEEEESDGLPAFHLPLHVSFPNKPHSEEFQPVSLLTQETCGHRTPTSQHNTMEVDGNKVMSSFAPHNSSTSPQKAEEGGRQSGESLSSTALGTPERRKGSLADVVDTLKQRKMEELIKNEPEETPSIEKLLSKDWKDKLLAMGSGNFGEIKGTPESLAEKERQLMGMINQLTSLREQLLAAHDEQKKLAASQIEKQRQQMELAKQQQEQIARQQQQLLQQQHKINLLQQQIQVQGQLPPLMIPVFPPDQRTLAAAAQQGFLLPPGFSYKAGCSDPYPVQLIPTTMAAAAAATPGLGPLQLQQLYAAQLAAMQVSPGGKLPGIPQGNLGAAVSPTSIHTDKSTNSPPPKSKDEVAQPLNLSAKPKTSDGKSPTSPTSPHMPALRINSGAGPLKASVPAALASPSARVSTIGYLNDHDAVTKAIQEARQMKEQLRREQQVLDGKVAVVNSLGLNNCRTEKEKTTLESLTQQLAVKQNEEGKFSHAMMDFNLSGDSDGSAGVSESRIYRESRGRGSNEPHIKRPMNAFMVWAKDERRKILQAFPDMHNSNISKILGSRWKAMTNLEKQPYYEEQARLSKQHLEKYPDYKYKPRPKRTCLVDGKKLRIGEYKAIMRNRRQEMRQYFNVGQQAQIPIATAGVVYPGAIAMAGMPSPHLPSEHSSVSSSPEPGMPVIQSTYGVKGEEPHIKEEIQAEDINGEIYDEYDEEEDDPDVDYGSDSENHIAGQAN
# Chain of UniProt Q6J4K2 (Q6J4K2 whole entry, looked up): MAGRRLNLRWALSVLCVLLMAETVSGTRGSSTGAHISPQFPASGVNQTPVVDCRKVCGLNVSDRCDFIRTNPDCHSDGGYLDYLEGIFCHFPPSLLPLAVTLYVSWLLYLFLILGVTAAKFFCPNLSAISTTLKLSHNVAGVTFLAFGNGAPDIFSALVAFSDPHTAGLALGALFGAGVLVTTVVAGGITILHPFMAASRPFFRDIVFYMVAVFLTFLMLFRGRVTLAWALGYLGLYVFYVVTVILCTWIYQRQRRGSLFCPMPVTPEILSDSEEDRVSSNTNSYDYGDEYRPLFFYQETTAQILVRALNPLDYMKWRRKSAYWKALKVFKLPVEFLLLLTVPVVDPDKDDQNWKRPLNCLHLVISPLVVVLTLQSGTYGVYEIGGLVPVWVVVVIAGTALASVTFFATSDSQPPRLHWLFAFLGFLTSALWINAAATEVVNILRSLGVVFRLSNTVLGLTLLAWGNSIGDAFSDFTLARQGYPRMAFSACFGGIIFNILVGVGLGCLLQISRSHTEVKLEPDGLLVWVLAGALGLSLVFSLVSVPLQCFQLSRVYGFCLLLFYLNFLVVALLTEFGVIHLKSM
# Chain of UniProt Q92581 (Q92581 whole entry, looked up): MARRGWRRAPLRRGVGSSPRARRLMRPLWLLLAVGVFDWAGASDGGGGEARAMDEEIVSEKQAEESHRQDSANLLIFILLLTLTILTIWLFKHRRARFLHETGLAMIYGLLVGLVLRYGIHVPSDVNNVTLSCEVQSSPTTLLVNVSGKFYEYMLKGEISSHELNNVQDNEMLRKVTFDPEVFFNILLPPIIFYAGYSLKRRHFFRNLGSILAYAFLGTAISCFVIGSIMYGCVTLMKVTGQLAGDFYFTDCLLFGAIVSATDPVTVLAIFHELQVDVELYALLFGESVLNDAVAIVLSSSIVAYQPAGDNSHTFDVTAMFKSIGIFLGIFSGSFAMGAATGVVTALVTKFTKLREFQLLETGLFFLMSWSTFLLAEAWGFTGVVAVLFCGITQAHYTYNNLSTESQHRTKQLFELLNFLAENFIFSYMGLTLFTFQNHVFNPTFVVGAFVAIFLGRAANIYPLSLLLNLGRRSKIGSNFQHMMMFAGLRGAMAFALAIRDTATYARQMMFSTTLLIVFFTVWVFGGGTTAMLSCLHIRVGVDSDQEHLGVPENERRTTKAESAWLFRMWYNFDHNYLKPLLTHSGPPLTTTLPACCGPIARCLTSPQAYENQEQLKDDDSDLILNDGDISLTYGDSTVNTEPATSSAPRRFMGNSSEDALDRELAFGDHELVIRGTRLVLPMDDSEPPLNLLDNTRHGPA
# Chain of UniProt Q8N9U0 (Q8N9U0 whole entry, looked up): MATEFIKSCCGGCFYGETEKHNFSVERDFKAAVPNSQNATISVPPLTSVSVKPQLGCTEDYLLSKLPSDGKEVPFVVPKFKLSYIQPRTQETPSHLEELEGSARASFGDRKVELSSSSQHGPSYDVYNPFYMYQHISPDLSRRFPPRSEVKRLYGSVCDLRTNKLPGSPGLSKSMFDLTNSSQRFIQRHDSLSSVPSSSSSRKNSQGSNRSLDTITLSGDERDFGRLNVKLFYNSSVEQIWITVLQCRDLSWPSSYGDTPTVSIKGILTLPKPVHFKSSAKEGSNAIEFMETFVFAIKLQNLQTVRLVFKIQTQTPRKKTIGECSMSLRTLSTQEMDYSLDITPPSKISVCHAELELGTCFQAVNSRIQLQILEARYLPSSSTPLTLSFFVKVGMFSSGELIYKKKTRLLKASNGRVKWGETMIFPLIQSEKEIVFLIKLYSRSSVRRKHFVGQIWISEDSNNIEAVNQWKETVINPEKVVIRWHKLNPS
# Chain of UniProt Q8N1S5 (Q8N1S5 whole entry, looked up): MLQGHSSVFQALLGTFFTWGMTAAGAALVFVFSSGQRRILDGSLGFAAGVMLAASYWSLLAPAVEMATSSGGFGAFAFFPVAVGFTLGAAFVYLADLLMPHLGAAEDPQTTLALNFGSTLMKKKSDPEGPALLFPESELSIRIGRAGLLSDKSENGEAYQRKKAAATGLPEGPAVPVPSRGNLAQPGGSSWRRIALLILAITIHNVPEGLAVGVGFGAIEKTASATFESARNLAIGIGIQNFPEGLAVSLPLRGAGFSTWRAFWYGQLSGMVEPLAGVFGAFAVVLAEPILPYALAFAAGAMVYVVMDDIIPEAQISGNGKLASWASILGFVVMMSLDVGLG
# Chain of UniProt Q5VWP2 (Q5VWP2 whole entry, looked up): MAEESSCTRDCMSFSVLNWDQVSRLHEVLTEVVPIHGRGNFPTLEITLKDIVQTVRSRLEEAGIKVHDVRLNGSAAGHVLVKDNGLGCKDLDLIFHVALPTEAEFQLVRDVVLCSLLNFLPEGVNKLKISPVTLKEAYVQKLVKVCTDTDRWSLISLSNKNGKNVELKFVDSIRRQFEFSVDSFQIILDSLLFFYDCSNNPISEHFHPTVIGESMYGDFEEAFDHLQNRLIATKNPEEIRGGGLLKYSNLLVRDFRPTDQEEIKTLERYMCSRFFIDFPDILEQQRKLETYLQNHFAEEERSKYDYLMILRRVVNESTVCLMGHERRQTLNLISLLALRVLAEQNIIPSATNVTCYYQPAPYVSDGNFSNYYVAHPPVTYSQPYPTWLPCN
Target,log2 fold change [1],log2 fold change [2],log2 fold change [3],log2 fold change [4],log2 fold change [5],log2 fold change [6],log2 fold change [7],log2 fold change (ralimetinib),log2 fold change [8],log2 fold change [9],log2 fold change [10],log2 fold change (erlotinib),log2 fold change [11],log2 fold change [12],log2 fold change (ibrutinib),log2 fold change [13],log2 fold change [14],log2 fold change (IRAK-1-4 Inhibitor I),log2 fold change [15],log2 fold change (pinometostat)
TC2N (UniProt Q8N9U0),0.038,0.362,-0.021,0.054,0.042,-0.004,-0.486,-0.036,0.028,-0.364,0.014,,,,,,,,,
SLC9A6 isoform 3 (UniProt Q92581),0.013,-0.022,,-0.068,0.021,0.006,0.004,,,,0.075,0.006,-0.103,0.18,-0.012,0.051,,,,
SLC46A1 (UniProt Q96NT5),-0.017,-0.042,,0,-0.193,0.091,-0.008,,,,-0.049,0.094,-0.054,,,-0.04,,,,
SNX2 isoform 2 (UniProt O60749),-0.244,0.402,,-0.033,,,-0.039,,,,,,,-0.186,0.151,,0.091,0.091,-0.377,-0.094
SRXN1 (UniProt Q9BYN0),0.335,0.036,0.004,-0.017,-0.021,0.048,0.12,-0.134,-0.024,0.045,-0.026,,,0.031,-0.013,,0.097,-0.291,-0.201,0.187
TENT5C (UniProt Q5VWP2),,,-0.104,,-0.025,-0.017,,-0.119,0.03,-0.018,-0.014,-0.117,0.087,0.023,0.008,0.18,,0.136,,-0.028
SLC39A1 (UniProt Q9NY26),,,,,,,,,,,,0.123,0.053,,,-1.06 (active),,,,
SRCAP (UniProt Q6ZRS2),,,-0.191,,0.059,-0.254,,0.036,0.12,0.078,0.103,0.039,0.031,0.117,0,0.046,,-0.42 (active),,0.037
SSBP4 (UniProt Q9BWG4),0.076,-0.054,-0.052,-0.099,0.022,-0.024,-0.081,-0.131,0.011,0.013,0.015,0.08,0.043,-0.056,0.001,0.058,,0.013,,0.09
SMPD4 isoform 2 (UniProt Q9NXE4),-0.001,0.134,,-0.003,-0.011,0.05,0.196,,,,0.115,,,-0.027,-0.156,,,0.016,,0
TBC1D2 (UniProt Q9BYX2),0,0.063,,-0.006,,,-0.208,,,,,,,,,,-0.042,,0.007,
SLC35B1 isoform 2 (UniProt P78383),,,0.085,,-0.021,0.271,,-0.184,0.038,-0.086,0.011,-0.024,0.127,0.018,0.09,-0.04,-0.008,-0.067,-0.217,0.065
SLC8B1 (UniProt Q6J4K2),0.089,-0.039,0.016,0.032,,,0.112,-0.093,0.048,,,0.111,0.003,0.095,-0.091,-0.378,,0.096,,0.019
SPAG9 isoform 4 (UniProt O60271),0.048,-0.103,0.272,0.04,0.03,0.119,0.14,0.191,0.049,-0.003,-0.243,0.019,-0.087,-0.065,0.349,-0.202,,-0.027,,0.061
TAF6L (UniProt Q9Y6J9),0.08,0.009,-0.051,0.088,-0.069,-0.197,0.054,-0.092,0.122,0.118,-0.03,0.042,-0.132,,,0.023,,,,
TK1 (UniProt K7ERV3),0.063,0.028,-0.069,0.037,-0.015,0.061,-0.071,-0.025,0.078,0.004,-0.037,,,-0.006,-0.033,,-0.011,,-0.122,

Target,log2 fold change [1],log2 fold change [2],log2 fold change [3],log2 fold change [4],log2 fold change [5],log2 fold change [6],log2 fold change [7],log2 fold change (ralimetinib),log2 fold change [8],log2 fold change [9],log2 fold change [10],log2 fold change (erlotinib),log2 fold change [11],log2 fold change [12],log2 fold change (ibrutinib),log2 fold change [13],log2 fold change [14],log2 fold change (IRAK-1-4 Inhibitor I),log2 fold change [15],log2 fold change (pinometostat)
SREBF1 isoform 4 (UniProt P36956),,,,,,,,,,,,0.034,0.001,0.068,0.025,-0.077,0.045,0.008,-0.404,-0.088
SOX5 (UniProt P35711),0.006,0.047,-0.049,0.012,-0.069,0.095,-0.028,0.037,0.368,-0.051,-0.081,0.009,0.125,0.018,0.115,-0.086,,0.067,,-0.088
TDP1 (UniProt Q9NUW8),,,,,,,,,,,,0.141,,,,0.156,,,,
SUN1 isoform 9 (UniProt O94901),0.037,0.066,-0.052,0.066,0.057,0.094,-0.114,0.067,0.042,0.127,-0.05,0.055,0.032,,,-0.149,-0.346 (active),-0.028,0.115,0.128
SYNE2 isoform 2 (UniProt Q8WXH0),-0.672 (active),0.084,-0.007,0.001,-0.045,0.029,0.059,0.01,0.059,0,0.044,0.405,-0.301,-0.027,-0.037,0.078,,0.046,,-0.024
TBP (UniProt P20226),-0.016,0.073,0.012,-0.058,0.018,0.157,0.091,-0.016,-0.002,-0.046,0.528 (active),,,0.041,-0.029,,0.027,0.018,0.036,-0.019
SMDT1 (UniProt Q9H4I9),0.012,0.044,,0.044,0.01,0.036,-0.026,,,,0.027,,,0.067,0.036,,-0.032,0.039,-0.012,-0.043
SPIN4 (UniProt Q56A73),,,,,,,,,,,,-0.125,0.116,,,-0.079,,0.07,,0.051
SLC39A11 (UniProt Q8N1S5),-0.009,0.043,0.07,0.053,-0.144,0.019,0.051,0.012,-0.051,-0.024,0.07,-0.042,0.05,0.009,0.066,-0.117,,0.092,,-0.085
TGFBR1 isoform 2 (UniProt P36897),0.084,-0.072,0.161,0.004,-0.019,0.047,0.329 (active),0.072,0.049,-0.022,0.019,-0.012,-0.051,0.043,0.006,0.025,,-0.004,-0.043,-0.047
TM7SF3 (UniProt Q9NS93),0.053,-0.101,0.02,0.061,0.001,0.123,0.055,-0.068,0.01,0.016,0.057,-0.073,0.03,0.034,0.014,-0.485 (active),,-0.06,,-0.036
SNX15 (UniProt Q9NRS6),0.062,-0.088,0,-0.065,-0.166,-0.072,-0.111,-0.051,0.021,-0.099,-0.016,,,-0.006,-0.112,,,-0.031,,-0.069
TACC2 (UniProt O95359),0.008,0.005,-0.128,0.014,0.014,-0.026,0.054,0.108,-0.007,0.069,0.058,-0.219,0.06,0.075,-0.058,-0.205,,,,
SNRK (UniProt Q9NRH2),,,,,,,,,,,,,,,,,,-0.126,,-0.087
TCOF1 isoform 6 (UniProt Q13428),,,0.186,,0.002,0.02,,0.225,-0.127,0,-0.155,-0.234,0.074,-0.045,0.12,0.092,,0.041,,-0.121
